Where “and” joins values, the source holds several entries; their conditions need not be identical. Identical values can stand only once. Results filed as inconclusive are left out. Some structures have more than one record in an assay (separate samples or runs), and their calls can disagree. Calls of active or inactive are those of the source. The calls were made as follows, unless noted: active = hit-call score of the fitted dose curve at least 0.9, where 1 is the maximum; inactive = score below 0.9.
What was measured:
[1] = CCTE_Harrill_HTTr_Viability_MCF7: CCTE's 6-hour Cell Viability Assessment for the High-Throughput Transcriptomics (HTTr) Platform, in MCF-7 cells cultured in DMEM + 10% fetal bovine serum, Harrill Lab (AID 2284010)
How it was run: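 Viability measured through PI dye exclusion by high-content imaging at 6 h post-dosing.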

[2] = CCTE_Harrill_HTTr_Apoptosis_MCF7: CCTE's 6-hour Apoptosis Assessment for the High-Throughput Transcriptomics (HTTr) Platform, in MCF-7 cells cultured in DMEM + 10% fetal bovine serum, Harrill Lab (AID 2284011)
How it was run: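 Read-out: CellEvent Caspase 3/7 Green signal by high content imaging, gain-of-signal indicating apoptosis. MCF-7 cells, DMEM + 10% FBS, eight-point dilution series, 6 h exposure. Curves fitted bidirectionally relative to DMSO negative control.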

[3] = CCTE_Shafer_MEA_acute_burst_number: CCTE's Neural Acute Assay for Single-Electrode Bursts, Shafer Lab (AID 2284013)
How it was run: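 Primary rat cortical neurons on 16-electrode MEA wells, treated on DIV 13 or 15 with compound at 0.03-40 uM. Single-electrode burst count from 40-min recordings at 37 C before and after exposure; percent change from baseline per well, DMSO negative control.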

[4] = CCTE_Shafer_MEA_acute_burst_duration_mean: CCTE's Neural Acute Assay for Mean Burst Duration, Shafer Lab (AID 2284014);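 also: hits are decreases in mean burst duration relative to DMSO controls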
How it was run: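 Rat primary cortical neurons on 48-well MEA, treated at DIV 13 or 15 with 0.03-40 uM in at least 3 wells. Value is percent change in mean burst duration, comparing 40 min recordings at 37 C before and during exposure.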

[5] = CCTE_Shafer_MEA_acute_per_burst_spike_number_mean: CCTE's Neural Acute Assay for Average Number of Spikes Per Burst, Shafer Lab (AID 2284015);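 also: hits are decreases in mean spikes per burst versus baseline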
How it was run: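 Rat primary cortical neurons on 48-well MEAs (DIV 13 or 15) were treated with 0.03-40 uM compound at 37 C. Mean spikes per burst over 40 min were recorded before and after exposure and expressed as percent change from baseline, relative to DMSO.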

[6] = CCTE_Shafer_MEA_acute_interburst_interval_mean: CCTE's Neural Acute Assay for Mean Interburst Interval, Shafer Lab (AID 2284016);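 also: percent change of mean interburst interval versus each well's own pre-dose baseline; curves fitted for decrease in interburst interval relative to DMSO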
How it was run: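 Rat primary cortical neurons on 48-well MEAs at DIV 13 or 15 were exposed acutely to 0.03-40 uM. Spikes detected at 8x rms noise, 37 C. Mean interburst interval from 40 min recordings expressed as percent change from 40 min pre-treatment baseline.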

[7] = CCTE_Shafer_MEA_acute_burst_percentage_mean: CCTE's Neural Acute Assay for Percentage of Spikes in a Burst, Shafer Lab (AID 2284017);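 as to AC50: curve fitted for loss of signal so potency reflects decreased burst percentage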
How it was run: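 Primary rat cortical neurons on 48-well MEA plates, treated on DIV 13 or 15 at 0.03-40 uM. Spikes detected at 8x rms noise at 37C; percent change from 40-min baseline to 40-min post-dose recording, fitted versus DMSO.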

[8] = CCTE_Shafer_MEA_acute_burst_percentage_std: CCTE's Neural Acute Assay for Standard Deviation of Burst Percentage, Shafer Lab (AID 2284018);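 also: fitted in the negative direction so actives lower burst percentage SD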
How it was run: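 Rat primary cortical neurons on 48-well MEAs, DIV 13 or 15, 37 C. 40-min baseline then 40-min recording with compound (0.03-40 uM); well-level SD of per-electrode burst spike percentage, expressed as percent change from baseline.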

[9] = CCTE_Shafer_MEA_acute_per_network_burst_spike_number_mean: CCTE's Neural Acute Assay for Average Number of Spikes in a Network Burst, Shafer Lab (AID 2284019);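 as to AC50: curve fitted for loss of signal so actives reduce spikes per network burst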
How it was run: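 Rat primary cortical neurons on 48-well MEA at DIV 13 or 15, 37 C; compounds 0.03-40 uM, at least three wells each. 40-min baseline then 40-min exposure recording; percent change in mean spikes per network burst.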

[10] = CCTE_Shafer_MEA_acute_per_network_burst_spike_number_std: CCTE's Neural Acute Assay for Standard Deviation of Number of Spikes in a Network Burst, Shafer Lab (AID 2284020);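 also: fitted for decrease in spike-number SD versus DMSO so actives lower it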
How it was run: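 Rat primary cortical neurons on 48-well MEA (16 electrodes/well), treated DIV 13 or 15 at 0.03-40 uM, ≥3 wells per compound. 40 min recordings at 37 C before and after dosing; value is percent change in network-burst spike-number SD, negative direction vs DMSO.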

[11] = CCTE_Shafer_MEA_acute_per_network_burst_electrodes_number_mean: CCTE's Neural Acute Assay for Mean Number of Electrodes in a Network Burst, Shafer Lab (AID 2284021);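 also: curves fitted for decreases only so hits reduce electrodes per burst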
How it was run: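 Readout: % change in mean electrodes active per network burst, post- vs pre-treatment, each well. Spikes detected at 8x rms noise after 300-5000 Hz band-pass; rat cortical cultures, DIV 13/15, compounds 0.03-40 uM, DMSO baseline.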

[12] = biological target: Estrogen receptor (Homo sapiens) (UniProt P03372); assay: CCTE_Deisenroth_AIME_96WELL_LUC_Active: CCTE's 96-well Estrogen Receptor Transactivation Assay with AIME metabolic competence (ERTA luciferase; metabolism positive), Deisenroth Lab (AID 2284023; active = hit-call score of the fitted dose curve at least 0.9, where 1 is the maximum)
Chain of Estrogen receptor (Homo sapiens) (P03372 whole entry, looked up): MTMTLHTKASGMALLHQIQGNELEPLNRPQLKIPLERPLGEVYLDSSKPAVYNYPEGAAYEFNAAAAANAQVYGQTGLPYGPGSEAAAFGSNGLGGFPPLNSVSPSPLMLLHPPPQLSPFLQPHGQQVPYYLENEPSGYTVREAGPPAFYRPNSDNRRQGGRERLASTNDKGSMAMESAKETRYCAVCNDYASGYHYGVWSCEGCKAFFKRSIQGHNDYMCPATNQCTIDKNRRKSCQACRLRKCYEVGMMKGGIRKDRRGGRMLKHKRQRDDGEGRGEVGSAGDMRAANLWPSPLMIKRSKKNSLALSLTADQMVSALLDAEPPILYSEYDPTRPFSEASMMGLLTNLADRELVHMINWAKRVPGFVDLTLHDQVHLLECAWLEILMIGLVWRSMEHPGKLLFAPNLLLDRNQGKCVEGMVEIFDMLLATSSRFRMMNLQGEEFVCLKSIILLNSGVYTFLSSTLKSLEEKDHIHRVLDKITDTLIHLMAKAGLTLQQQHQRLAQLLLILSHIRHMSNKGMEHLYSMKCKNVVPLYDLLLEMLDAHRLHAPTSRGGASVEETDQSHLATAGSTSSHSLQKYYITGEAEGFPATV
How it was run: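 Chemicals pre-incubated 2 h with alginate-immobilized phenobarbital/beta-naphthoflavone-induced male Sprague Dawley rat liver S9, then medium transferred to VM7Luc4E2 cells for 24 h luciferase read-out. 10-point series 0.002 - 200 uM; fitted relative to 17beta-estradiol.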

[13] = CCTE_Shafer_MEA_acute_cross_correlation_area: CCTE's Neural Acute Assay for Area of Cross Correlation, Shafer Lab (AID 2284024);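 also: area under pooled inter-electrode spike cross-correlation near zero lag as percent change from own baseline; curves fitted for loss of cross-correlation area so actives lower synchrony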
How it was run: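 Rat cortical cultures, DIV 13/15, MEA; spikes detected at 8x rms noise (300-5000 Hz band-pass). Compound 0.03-40 uM, ≥3 wells each. Readout: % change in pooled inter-electrode cross-correlation area vs own baseline; DMSO negative control.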

[14] = biological target: Estrogen receptor (Homo sapiens) (UniProt P03372); assay: CCTE_Deisenroth_AIME_96WELL_LUC_Inactive: CCTE's 96-well Estrogen Receptor Transactivation Assay without AIME metabolic competence (ERTA luciferase; metabolism negative), Deisenroth Lab (AID 2284025; active = hit-call score of the fitted dose curve at least 0.9, where 1 is the maximum)
How it was run: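 VM7Luc4E2 breast cells, luciferase read 24 h after dosing with medium pre-incubated 2 h on alginate-water lids (metabolism negative). 10-point series 0.002–200 uM, single technical replicate, n≥4; fit relative to 17beta-estradiol.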

[15] = CCTE_Shafer_MEA_acute_cross_correlation_HWHM: CCTE's Neural Acute Assay for Cross Correlation at Half Width at Half Maximum, Shafer Lab (AID 2284026);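 also: percent change per well from pre-dose baseline in spike cross-correlogram half width; hits are a decrease in cross-correlogram half width relative to DMSO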
How it was run: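 Read-out: half width at half maximum of action-potential cross-correlogram, percent change versus pre-treatment baseline, fitted in loss direction against DMSO. Rat cortical cultures, DIV 13 or 15, dosed 0.03-40 uM, 40-min recordings at 37 C.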

[16] = CCTE_Shafer_MEA_acute_synchrony_index: CCTE's Neural Acute Assay for Synchrony, Shafer Lab (AID 2284027);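 also: network synchrony index of spontaneous spiking in primary rat cortical neurons on MEAs; fitted for loss of signal so actives lower synchrony relative to DMSO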
How it was run: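 Spontaneous firing of mature rat cortical networks is captured extracellularly on microelectrode arrays at 37 C, with wells needing ≥10 active electrodes. Each compound (0.03-40 uM) is judged by the change in synchrony index from baseline over 40 min.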

[17] = CCTE_Deisenroth_AIME_96WELL_CTox_Active: Cytotoxicity Assessment (CTOX) in CCTE's 96-well Estrogen Receptor Transactivation Assay with AIME metabolic competence (metabolism positive), Deisenroth Lab (AID 2284028; active = hit-call score of the fitted dose curve at least 0.9, where 1 is the maximum)
How it was run: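 Chemicals (0.002–200 uM) were first incubated 2 h with alginate-immobilized phenobarbital/beta-naphthoflavone-induced male rat liver S9; conditioned medium then went onto VM7Luc4E2 cells for 24 h, with viability read by protease-substrate fluorescence, fitted bidirectionally.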

[18] = CCTE_Deisenroth_AIME_96WELL_CTox_Inactive: Cytotoxicity Assessment (CTOX) in CCTE's 96-well Estrogen Receptor Transactivation Assay without AIME metabolic competence (metabolism negative), Deisenroth Lab (AID 2284029; active = hit-call score of the fitted dose curve at least 0.9, where 1 is the maximum)
How it was run: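 Chemicals (10-point series, 0.002-200 uM) were incubated 2 h with alginate-water microspheres lacking S9. The conditioned medium was then transferred onto VM7Luc4E2 cells for 24 h. Viability was measured by protease-substrate cleavage to a fluorescent probe, with loss of signal fitted bidirectionally; n≥4 experimental replicates.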

[19] = biological target: Estrogen receptor (Homo sapiens) (UniProt P03372); assay: CCTE_Deisenroth_AIME_384WELL_LUC_Active: CCTE's 384-well Estrogen Receptor Transactivation Assay with AIME metabolic competence (ERTA luciferase; metabolism positive), Deisenroth Lab (AID 2284030; active = hit-call score of the fitted dose curve at least 0.9, where 1 is the maximum)
How it was run: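 Readout: bioluminescent luciferase induction in VM7Luc4E2 cells 24 hour after receiving medium from a 2 h rat hepatic S9 (induced, alginate microsphere) metabolism step. Concentrations 0.002 - 200 uM; activity scaled to 17beta-estradiol positive control.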

[20] = CCTE_Shafer_MEA_dev_firing_rate_mean: CCTE's Neural Network Formation Assay for Mean Firing Rate, Shafer Lab (AID 2284031);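 also: AUC of well mean spike rate recorded on DIV 5 7 9 and 12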;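 as to AC50: curve fitted for loss of firing so AC50 reflects decreased mean firing rate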
How it was run: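 Developing rat cortical networks on MEA plates undergo 12-day compound exposure. Firing frequency, averaged across active electrodes, is integrated as area under the curve over four recording days, referenced to DMSO.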

Measured: AC50

O=C(O)c1c(Cl)ccc2cc(Cl)cnc12
inactive: [1] | [2]

CC1(C)C(C=C(Cl)Cl)C1C(=O)OC(C#N)c1cccc(Oc2ccccc2)c1 (centres undefined)
inactive: [1] | [2] | [3] | [4] | [5] | [8] | [9] | [10] | [12] | [13] | [15] | [17] | [18] | [20]
active: [6] 4.16 µM | [7] 1.57 µM | [11] 0.622 µM | [14] 57 µM | [16] 3.97 µM | [19] 40.8 µM | [20] 2.98 µM

CC(C)N1C(=O)N(c2ccccc2)CSC1=NC(C)(C)C
active: [3] 4.94 µM | [5] 20 µM | [7] 20 µM | [9] 13.5 µM | [10] 17.6 µM | [11] 17.4 µM | [15] 20 µM | [16] 23.2 µM
inactive: [1] | [2] | [4] | [6] | [8] | [13] | [19]

COc1ccc(-c2ccccc2)cc1NNC(=O)OC(C)C
inactive: [1] | [2]

N#Cc1c[nH]cc1-c1cccc2c1OC(F)(F)O2
active: [5] 20 µM | [7] 20 µM | [8] 32.4 µM | [10] 20 µM | [15] 20 µM
not listed: [12] | [14] | [17] | [18] | [19] | [20]
inactive: all other assays above

C=CCOC(=O)C(C)(C)OC(=O)c1cc(-n2c(=O)cc(C(F)(F)F)n(C)c2=O)ccc1Cl
inactive: [1] | [2]

CC(C)Oc1cccc(NC(=O)c2ccccc2C(F)(F)F)c1
inactive: [1] | [2]

CCCCOCN(C(=O)CCl)c1c(CC)cccc1CC
inactive: [1] | [2]

CCN(CC)C(=O)C(C)Oc1cccc2ccccc12 (centres undefined)
inactive: [1] | [2]

CCCCC(C#N)(Cn1cncn1)c1ccc(Cl)cc1 (centres undefined)
inactive: [1] | [2]

O=P(O)(O)CCCl
inactive: [1] | [2]

COCC(C)N(C(=O)CCl)c1c(C)csc1C (centres undefined)
inactive: [1] | [2] | [19]

CCNC(=O)NC(=O)C(C#N)=NOC
inactive: [1] | [2] | [20]

CO/N=C(/C1=NOCCO1)c1ccccc1Oc1ncnc(Oc2ccccc2Cl)c1F
active: [5] 20 µM | [7] 20 µM | [15] 20 µM | [16] 20 µM | [20] 589 nM and 960 nM
not listed: [12] | [14] | [17] | [18] | [19]
inactive: all other assays above

COc1cc(OC)nc(NC(=O)NS(=O)(=O)c2ncccc2OCC(F)(F)F)n1
inactive: [1] | [2] | [19]

CCOc1nc(C(Cl)(Cl)Cl)ns1
inactive: [1] | [2] | [19]

Cn1c(-c2ccccc2)cc(-c2ccccc2)[n+]1C
active: [3] 1.15 µM | [7] 31.4 µM | [11] 20 µM | [15] 20 µM | [16] 36.8 µM
inactive: [1] | [2] | [4] | [5] | [8] | [9] | [10] | [13]

COP(=S)(OC)Oc1ccc([N+](=O)[O-])c(C)c1
inactive: [1] | [2] | [19] | [20]

CS(=O)(=O)c1ccc(C(=O)C2C(=O)CCCC2=O)c([N+](=O)[O-])c1
inactive: [1] | [2] | [20]

CCOP(=S)(OCC)Oc1nc(Cl)n(C(C)C)n1
inactive: [1] | [2] | [19]

Cc1cc(C)nc(Nc2ccccc2)n1
active: [19] 93.3 µM
inactive: [1] | [2]

CC(C)(C)C(=O)C(Oc1ccc(Cl)cc1)n1cncn1 (centres undefined)
inactive: [1] | [2] | [20]

Nc1cnn(-c2ccccc2)c(=O)c1Cl
inactive: [1] | [2] | [19]

CNC(=O)Oc1cccc2ccccc12
not listed: [3] | [12] | [14] | [17] | [18] | [19]
inactive: all other assays above
